PHOSPHO1 inh = inhibitors of human PHOSPHO1 phosphatase | recombinant PHOSPHO1, absorbance phosphatase assay | hit rate 1.1% among 290,000 | inhibition, % at 13.3 µM; in the data active means inhibition above about 60%
Target sequence (Q8TCT1 whole entry, looked up): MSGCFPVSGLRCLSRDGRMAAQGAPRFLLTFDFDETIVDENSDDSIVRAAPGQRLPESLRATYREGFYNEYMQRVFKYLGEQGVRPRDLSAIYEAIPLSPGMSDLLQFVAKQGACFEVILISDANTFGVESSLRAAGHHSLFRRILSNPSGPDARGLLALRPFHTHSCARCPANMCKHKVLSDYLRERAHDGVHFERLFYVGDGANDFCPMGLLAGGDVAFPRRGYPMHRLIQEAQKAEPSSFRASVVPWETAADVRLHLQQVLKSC
rCAG binder = molecules binding r(CAG) RNA repeats; inhibition, % at 3 µM; r(CAG) RNA repeat, TO-PRO-1 dye displacement fluorescence; hit rate 1.3% among 370,000;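 active means inhibition above the plate cutoff, the mean of all test compounds on that plate plus 3 SD, cut at about 35% in these data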;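 further: 0% = DMSO alone and 100% = 100 µM mitoxantrone as full dye displacement; higher means more dye released from RNA so lower well fluorescence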
aDG glyco up = increases alpha dystroglycan glycosylation | activation, % at 10 µM | hit rate 0.22% among 360,000 | Pro5-aDG cells, alpha-DG glycosylation AlphaScreen (IIH6); 0% Pro5, 100% B10-LARGE cell signal;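 active means activation of at least 8% versus controls, or a plate z-score of at least 8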;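 further: Pro5 are CHO cells carrying HIG-tagged alpha-DG that lacks glycosylation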
A3A deaminase = blocks human APOBEC3A ssDNA deamination | recombinant A3A, FAM/TAMRA ssDNA deamination fluorescence | hit rate 0.41% among 330,000 | inhibition, % at 20 µM;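 active means at least 40% inhibition at 20 µM here, with at most 30% in a related deaminase screen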;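 further: plate controls were A3A with DMSO for no effect and wells lacking A3A enzyme for full effect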
ALR H2O2 inh = human ALR oxidase inhibition via reduced H2O2; P55789; AID 485317; inhibition, % (test concentration not listed); purified ALR, DTT oxidation, H2O2 HRP-luminol luminescence; hit rate 3.8% among 290,000;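 active means mean replicate inhibition above about 79%, with every replicate also reaching it, limit read from the data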
A3G deaminase = APOBEC3G (human) deaminase inhibition | Q9HC16 | recombinant A3G, ssDNA deamination FAM/TAMRA fluorescence | inhibition, % at 20 µM | hit rate 0.28% among 330,000 | AID 493012;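 active means inhibition of at least 40% at 20 µM, with no more than 30% in the related APOBEC3A deaminase screen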;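 further: plate controls were DMSO wells with A3G for no effect and wells lacking A3G enzyme for full effect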
Target sequence (Q9HC16 whole entry, looked up): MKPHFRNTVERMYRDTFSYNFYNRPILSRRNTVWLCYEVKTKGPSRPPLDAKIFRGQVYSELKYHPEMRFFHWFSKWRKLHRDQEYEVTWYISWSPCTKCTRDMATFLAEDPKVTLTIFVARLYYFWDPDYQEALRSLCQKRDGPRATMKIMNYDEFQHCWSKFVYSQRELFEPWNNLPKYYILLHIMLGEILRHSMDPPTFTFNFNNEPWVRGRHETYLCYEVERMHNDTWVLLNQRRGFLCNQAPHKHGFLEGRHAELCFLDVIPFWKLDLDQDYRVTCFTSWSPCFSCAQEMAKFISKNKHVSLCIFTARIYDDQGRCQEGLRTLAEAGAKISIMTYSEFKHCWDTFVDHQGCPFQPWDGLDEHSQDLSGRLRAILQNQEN
rCAG binder conf = r(CAG) RNA repeat binding, confirmation; inhibition, % at 3 µM; shares compounds with rCAG binder; TO-PRO-1 dye displacement fluorescence; hit rate 70% among 4,300;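 active means inhibition above a per-plate cutoff, the mean inhibition of sample wells plus 3 SD, cut at about 35% in these data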;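 further: loss of TO-PRO-1 fluorescence as compound displaces dye from 1x1 AA loop RNA; 0% = DMSO only wells and 100% = 100 µM mitoxantrone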
dCAG dye counter = disrupts DNA CAG TO-PRO-1 complex, flagging rCAG hits; hit rate 94% among 4,300; AID 652068; d(CAG) DNA oligo TO-PRO-1 dye displacement, fluorescence; shares compounds with rCAG binder; inhibition, % at 3 µM;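 active means inhibition above its plate's cutoff, the mean test-well inhibition plus 3 SD, cut at about 4.8% in these data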;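 further: 0% = DNA dye mix with DMSO and 100% = 100 µM mitoxantrone; hits displace the dye from DNA and so lower well fluorescence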
DNA CAG DR = disrupts DNA CAG TO-PRO-1 complex in dose response | shares compounds with rCAG binder | DNA CAG/GTC duplex TO-PRO-1 dye displacement fluorescence | IC50, µM | hit rate 20% among 250 | AID 686960; in the data active means IC50 below about 10 µM
* = called active by the depositor; i = inactive; x = not tested or not shown. Hits are enriched below; roughly 5.4% of the tested compounds scored in any of these assays.

SMILES	PHOSPHO1 inh	rCAG binder	aDG glyco up	A3A deaminase	ALR H2O2 inh	A3G deaminase	rCAG binder conf	dCAG dye counter	others
Oc1cccc(CN2CCOCC2)c1O	x	40.9*	0.2	x	x	x	3.4	0.4
CS(=O)(=O)c1ccc2nc(NC(=O)c3ccc(NS(=O)(=O)c4ccc(F)c(F)c4)cc3)sc2c1	33.4	35.8*	1.6	1.0	3.8	-4.0	66.5*	26.6*
Cc1cccc(NC(=O)[C@@H]2CC(=O)O[C@@H]2c2ccccc2)c1C	x	-1.2	x	x	x	x	x	x
C[C@@H]1OC(C2CCCCC2)N(C)[C@H]2C[C@H]3c4[nH]c5ccccc5c4CCN3C[C@@H]12 (some centres not stated)	x	10.7	0.3	x	x	x	x	x
Cc1ccc(S(=O)(=O)N2CC(C(=O)O)=CC[C@H]2c2ccc(Cl)cc2)cc1	x	37.2*	-0.2	-3.1	2.9	-12.8	16.3	3.8
CCOc1ccc(NC(=O)c2ccccc2NS(=O)(=O)c2ccc(F)cc2)c([N+](=O)[O-])c1	-15.4	71.5*	-0.1	-2.3	-5.6	-8.4	72.8*	35.6*
Cc1cccc(NC(=O)Nc2nc3ncccn3c2-c2ccc(F)cc2)c1	x	4.4	x	x	x	x	x	x
CN1C2CCCC1CC(NC(=O)c1nn(C)c3ccccc13)C2 (configuration not stated)	x	2.0	x	x	x	x	x	x
CCNc1ccc(Br)cc(C(=O)/C=C/c2ccc(Cl)cc2Cl)c1=O	-10.4	44.5*	0.2	16.6	8.5	10.1	48.1*	21.2*
O=C1C(CN2CCCC2)CCCC1CN1CCCC1 (configuration not stated)	x	0.1	0.6	x	x	x	x	x
O=C(Nc1ccc(F)cc1)Nc1nnc(Cc2ccccc2F)s1	8.5	45.5*	0.2	-1.8	-6.1	-4.6	18.4	16.2*
COc1ccc(N(CC(=O)Nc2cc(Cl)ccc2OC)S(=O)(=O)c2c(C)[nH]c(=O)[nH]c2=O)cc1	12.0	49.0*	0.0	1.7	-5.8	2.9	39.4*	13.3*
O=C(O)c1ccc(NC(=O)c2cn(-c3ccccc3)nc2-c2cccc(Cl)c2)cc1	28.7	35.8*	0.0	-5.3	-1.4	-6.1	55.3*	18.9*
Cc1ccc(S(=O)(=O)Nc2ccccc2C(=O)NCC2CCCO2)cc1 (configuration not stated)	42.7	9.7	x	-3.3	-1.8	-5.8	x	x
Cc1ccc(NC(=O)Cn2c(=O)oc3cc(S(=O)(=O)N4CCC(C)CC4)ccc32)cc1C	-11.3	46.0*	-0.1	-2.9	x	-6.5	36.0*	14.9*
Cc1cc(C(F)(F)F)n(-c2nc(C(=O)NNS(=O)(=O)c3ccccc3[N+](=O)[O-])cs2)n1	56.8	45.0*	-0.2	-2.0	10.2	-4.5	27.0	8.6*
CCN(CC)C(=O)CC[C@@H]1CC[C@]2(CCCN(C(=O)c3ccccc3)C2)O1	x	-1.5	x	x	x	x	x	x
CCCC(=O)N1CCC[C@]2(CC[C@@H](CCC(=O)OCC)O2)C1	x	-2.4	x	x	x	x	x	x
CN(C)S(=O)(=O)c1cccc(-c2nn(-c3ccccc3)cc2/C=C2\SC(=S)NC2=O)c1	-7.9	69.0*	-0.7	x	43.3	x	88.6*	66.0*
Cc1ccccc1N1CCN(Cc2c[nH]c3ccccc23)CC1	7.2	-4.2	-0.1	-5.0	39.6	-4.2	x	x
O=C(O)c1cccc2c(-c3ccccc3)c(-c3ccccc3)[nH]c12	22.6	77.4*	-0.1	-2.6	98.2*	-7.1	66.1*	22.9*
CC(C)C[C@@H]1COc2cc(N3CCCC3)ccc2S(=O)(=O)N1C	x	-1.5	x	x	x	x	x	x
COc1ccc(/C=C2\SC(=S)N(NS(=O)(=O)c3ccccc3)C2=O)c(OC)c1	35.1	38.9*	-0.1	0.7	70.9	-3.5	73.5*	33.9*	DNA CAG DR=i
CCOC(=O)N1CCC(N(CCOC)C(=S)Nc2cccc(SC)c2)CC1	-7.7	-1.3	0.9	-0.1	-38.5	-0.2	x	x
O=C1CC(=Nc2ccc([N+](=O)[O-])cc2)NN1c1c(Cl)cc(Cl)cc1Cl	x	48.5*	-0.4	x	x	x	48.7*	32.2*
SMILES	PHOSPHO1 inh	rCAG binder	aDG glyco up	A3A deaminase	ALR H2O2 inh	A3G deaminase	rCAG binder conf	dCAG dye counter	others
COC(=O)[C@]12C[C@H](CC(=O)NCCCN3CCCC3=O)C(=O)N(Cc3ccccc3)C1=C[C@H](C1CCCC1)O[C@@H]2C	x	-2.2	x	x	x	x	x	x
O=C(OC12CCCN(C1)/C(=C/c1ccccc1)C2)C1CCCC1 (configuration not stated)	x	0.4	x	x	x	x	x	x
CC(=O)c1ccc(NC(=O)CN2C(=O)/C(=C/C=C/c3ccccc3)SC2=S)cc1	3.2	38.4*	-0.2	-1.4	x	-2.0	21.6	15.5*
CC(C)C(=O)N1CCC1(C)C(=O)Nc1cccc(Oc2ccccc2)c1 (configuration not stated)	x	1.5	0.0	x	x	x	x	x
CCCc1cc(=O)oc2cc(C)cc(OCC(=O)NC(Cc3ccc(Cl)cc3)C(=O)O)c12 (configuration not stated)	28.6	45.5*	-0.1	7.3	-13.3	0.9	47.2*	10.4*	DNA CAG DR=>29.9
O=C(c1c(F)cccc1F)N1CCN=C1SCc1ccccc1	41.6	-5.7	0.3	-7.1	4.6	-5.7	x	x
Clc1ccc(CN2CCN(c3ncc(Cc4ccccc4)cn3)CC2)c(Cl)c1	x	1.2	x	x	x	x	x	x
Cc1ccccc1CN1CCCCC(NC(=O)C2CCC2)C1=O (configuration not stated)	x	0.6	x	x	x	x	x	x
Cc1ccsc1/C=C/C1=Cc2c(sc(NC(=O)CSc3n[nH]c(N)n3)c2C#N)C(C)(C)C1	80.4*	54.6*	-0.7	25.2	x	14.0	53.2*	25.7*
COc1ccc(CCNC(=O)C2CCN(Cc3nc(-c4ccc(Cl)cc4)oc3C)CC2)cc1OC	x	-6.6	0.0	x	x	x	x	x
Cc1ccc(S(=O)(=O)N2[C@@H](c3ccc(Cl)cc3)C(C(=O)O)=CC[C@H]2c2ccc(Cl)c(Cl)c2)cc1	x	85.7*	0.1	-6.0	88.5*	-4.1	85.7*	59.0*

Compound activity: PubChem BioAssay, several laboratories
